Molecules are shown by their SMILES. Values joined by “and” are separate entries in the source; they are usually repeats but may differ in a detail not shown here. Equal values may be shown once. Where a structure was tested more than once in an assay, its records may differ in their call. Active and inactive are the calls of the source. The calls were made as follows: active = hit-call score of the fitted dose curve at least 0.9, where 1 is the maximum; inactive = score below 0.9.

Broadly, the AC50 is the midpoint of the concentration-response curve, whichever way the signal moves.

The nature of experiment [1]: CEETOX_H295R_ESTRADIOL: CeeTox H295R High-throughput Steroidogenesis Assay for Estradiol (AID 2283440).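 Also: estradiol secreted into medium quantified by LC-MS/MS after dansyl derivatisation.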 To be noted: actives raise or lower the signal. The procedure, abridged:
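H295R cells pre-stimulated 48 h with 10 uM forskolin, then exposed 48 h to chemical in 0.1% DMSO. Medium estradiol quantified by MTBE extraction, dansyl derivatisation and HPLC-MS/MS; bidirectional fit versus DMSO; MTT viability required >/=70%.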

Experiment [2] can be described thus: CEETOX_H295R_ESTRONE: CeeTox H295R High-throughput Steroidogenesis Assay for Estrone (AID 2283441). To be noted: actives raise or lower the signal. The procedure, abridged: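 Estrone secreted into medium quantified by LC-MS/MS after dansyl chloride derivatization, following 48 h chemical exposure (0.1% DMSO final) of forskolin-prestimulated (10 uM, 48 h) H295R cells; gain or loss fitted against DMSO; MTT viability in same wells.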

Experiment [3] in a line: CEETOX_H295R_PROG: CeeTox H295R High-throughput Steroidogenesis Assay for Progesterone (PROG) (AID 2283442).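 As to AC50: human H295R adrenal cells primed with 10 µM forskolin before dosing.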 To be noted: actives raise or lower the signal. In short, it runs like this: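 H295R adrenal cells prestimulated 48 h with 10 uM forskolin, then exposed 48 h to test chemical in 0.1% DMSO. Progesterone in medium quantified by HPLC-MS/MS after MTBE extraction; viability checked by MTT in same wells.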

Read-out in experiment [4]: Tumor necrosis factor receptor superfamily member 6 (Homo sapiens) (UniProt P25445)
The experiment is described as follows: LTEA_HepaRG_FAS: Life Technologies and Expression Analysis (LTEA) Assay for Fas cell surface death receptor (FAS) using HepaRG (AID 2283447). As to conditions: mRNA level, 48 h; actives raise or lower the signal. The procedure, abridged: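 FAS transcript level was measured by TaqMan qRT-PCR against three housekeeping genes after 48 h chemical exposure. Cells were HepaRG, 0.5% DMSO vehicle, with a top concentration of 100 uM and half-log dilutions over eight points, in duplicate.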

Read-out in experiment [5]: Fatty acid synthase (Homo sapiens) (UniProt P49327)
Briefly: LTEA_HepaRG_FASN: Life Technologies and Expression Analysis (LTEA) Assay for Fatty Acid Synthase (FASN) using HepaRG (AID 2283448). As to conditions: mRNA level, 48 h; actives raise or lower the signal. The procedure, abridged: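 FASN transcript measured by TaqMan qRT-PCR, normalised to three housekeeping genes, after 48 h chemical exposure of HepaRG cells. Eight-point half-log series from 100 uM in 0.5% DMSO, duplicates; gain or loss fitted against vehicle.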

Read-out in experiment [6]: Cyclin D2 (CCND2), CCND2 (gene 894)
Briefly: LTEA_HepaRG_CCND2: Life Technologies and Expression Analysis (LTEA) Assay for Cyclin D2 (CCND2) using HepaRG (AID 2283449). As to conditions: mRNA level, 48 h; actives raise or lower the signal. The procedure, abridged: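 CCND2 transcript levels, quantified by qRT-PCR and normalised to three housekeeping genes, were fitted bidirectionally against 0.5% DMSO. HepaRG cultures were dosed 48 h in duplicate with an 8-point half-log series up to 100 uM.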

Read-out in experiment [7]: Cyclin Dependent Kinase Inhibitor 1A (CDKN1A), CDKN1A (gene 1026)
The experiment is described as follows: LTEA_HepaRG_CDKN1A: Life Technologies and Expression Analysis (LTEA) Assay for Cyclin Dependent Kinase Inhibitor 1A (CDKN1A) using HepaRG (AID 2283450). To be noted: mRNA level, 48 h; actives raise or lower the signal. The procedure, abridged:
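Differentiated HepaRG cells in serum-free induction medium, exposed 48 h in duplicate to eight half-log concentrations up to 100 uM in 0.5% DMSO. mRNA measured by TaqMan qRT-PCR, normalized to ACTB, GAPDH, POLR2A; bidirectional fit versus DMSO.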

Read-out in experiment [8]: Cyclin D1 (CCND1), CCND1 (gene 595)
Briefly: LTEA_HepaRG_CCND1: Life Technologies and Expression Analysis (LTEA) Assay for Cyclin D1 (CCND1) using HepaRG (AID 2283451).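 As to AC50: TaqMan qRT-PCR transcript level normalised to ACTB GAPDH and POLR2A housekeeping genes.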 As to conditions: mRNA level, 48 h; actives raise or lower the signal. In short, it runs like this: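 Differentiated HepaRG cells exposed 48 h in serum-free induction medium to eight half-log concentrations from 100 uM top, 0.5% DMSO, duplicates. CCND1 mRNA measured by Fluidigm TaqMan qRT-PCR, normalised to ACTB, GAPDH, POLR2A; bidirectional fit.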

Read-out in experiment [9]: catalase (CAT), CAT (gene 847)
The experiment is described as follows: LTEA_HepaRG_CAT: Life Technologies and Expression Analysis (LTEA) Assay for catalase (CAT) using HepaRG (AID 2283452). To be noted: mRNA level, 48 h; actives raise or lower the signal. In short, it runs like this:
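Expression of CAT was quantified by TaqMan qRT-PCR with ACTB/GAPDH/POLR2A normalization after 48 h chemical exposure of HepaRG. Eight-point half-log series, top 100 uM, in 0.5% DMSO; gain or loss fitted against vehicle.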

Read-out in experiment [10]: flavin-containing dimethylaniline monooxygenases 3 (FMO3), FMO3 (gene 2328)
Briefly: LTEA_HepaRG_FMO3: Life Technologies and Expression Analysis (LTEA) Assay for flavin-containing dimethylaniline monooxygenases 3 (FMO3) using HepaRG (AID 2283453). To be noted: mRNA level, 48 h; actives raise or lower the signal. The procedure, abridged: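 FMO3 transcript quantified by TaqMan qRT-PCR against three housekeeping genes after 48 h chemical exposure of HepaRG cells. Eight-point half-log series, top 100 uM, 0.5% DMSO vehicle; phenobarbital 1mM induction control; up- or down-regulation fitted.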

Read-out in experiment [11]: Cytochrome P450 (CYP1A1), CYP1A1 (gene 1543)
The experiment is described as follows: LTEA_HepaRG_CYP1A1: Life Technologies and Expression Analysis (LTEA) Assay for Cytochrome P450 (CYP1A1) using HepaRG (AID 2283454). As to conditions: mRNA level, 48 h; actives raise or lower the signal. The procedure, abridged:
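Differentiated human HepaRG cells, after 48 h plating, exposed in duplicate for 48 h in serum-free induction medium to 8 half-log concentrations up to 100 uM in 0.5% DMSO. CYP1A1 mRNA by qRT-PCR, normalized to ACTB/GAPDH/POLR2A; bidirectional fit versus DMSO.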

Read-out in experiment [12]: CFLAR gene, CFLAR (gene 8837)
The experiment is described as follows: LTEA_HepaRG_CFLAR: Life Technologies and Expression Analysis (LTEA) Assay for CFLAR gene using HepaRG (AID 2283455). To be noted: mRNA level, 48 h; actives raise or lower the signal. The procedure, abridged:
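Transcript level by qRT-PCR (normalized to ACTB, GAPDH and POLR2A) after 48 h chemical exposure of HepaRG cells, top concentration 100 uM with half-log steps, 0.5% DMSO vehicle, duplicates; fitted bidirectionally against DMSO baseline.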

Read-out in experiment [13]: Forkhead box O3 (FOXO3), FOXO3 (gene 2309)
The experiment is described as follows: LTEA_HepaRG_FOXO3: Life Technologies and Expression Analysis (LTEA) Assay for Forkhead box O3 (FOXO3) using HepaRG (AID 2283459). As to conditions: mRNA level, 48 h; actives raise or lower the signal. The procedure, abridged: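 FOXO3 transcript measured by qRT-PCR (normalized to ACTB, GAPDH, POLR2A) after 48 h exposure of HepaRG cells in serum-free induction medium. Duplicates, eight half-log concentrations up to 100 uM, 0.5% DMSO; gain or loss fitted against DMSO.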

Read-out in experiment [14]: ABC Transporter (ABCB1), ABCB1 (gene 5243)
The experiment is described as follows: LTEA_HepaRG_ABCB1: Life Technologies and Expression Analysis (LTEA) Assay for ABC Transporter (ABCB1) using HepaRG (AID 2283460). To be noted: mRNA level, 48 h; actives raise or lower the signal. The procedure, abridged: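 ABCB1 transcript level measured by TaqMan qRT-PCR against three housekeeping genes after 48 h chemical exposure of differentiated HepaRG cells. Top concentration 100 uM, half-log steps, eight points, 0.5% DMSO vehicle; bidirectional fit relative to DMSO.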

Read-out in experiment [15]: growth arrest and DNA damage 45 (GADD45B), GADD45B (gene 4616)
Briefly: LTEA_HepaRG_GADD45B: Life Technologies and Expression Analysis (LTEA) Assay for growth arrest and DNA damage 45 (GADD45B) using HepaRG (AID 2283461). To be noted: mRNA level, 48 h; actives raise or lower the signal. In short, it runs like this: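 Differentiated human HepaRG cells in serum-free induction medium exposed 48 h in duplicate to eight concentrations, top 100 uM, half-log steps, 0.5% DMSO. GADD45B mRNA by TaqMan qRT-PCR, normalized to ACTB, GAPDH, POLR2A; bidirectional fit versus DMSO.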

Read-out in experiment [16]: ABC Transporter (ABCB11), ABCB11 (gene 8647)
The experiment is described as follows: LTEA_HepaRG_ABCB11: Life Technologies and Expression Analysis (LTEA) Assay for ABC Transporter (ABCB11) using HepaRG (AID 2283463). To be noted: mRNA level, 48 h; actives raise or lower the signal. In short, it runs like this: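 ABCB11 transcript levels quantified by TaqMan qRT-PCR against three housekeeping genes after 48 h chemical exposure of HepaRG cultures. Concentrations up to 100 uM in half-log steps, 0.5% DMSO vehicle; both induction and suppression scored.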

The nature of experiment [17]: CEETOX_H295R_TESTO: CeeTox H295R High-throughput Steroidogenesis Assay for Testosterone (TESTO) (AID 2283457). To be noted: actives raise or lower the signal. In short, it runs like this:
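H295R adrenal cells, passage ≤10, exposed to chemicals for 48 h. Testosterone in medium measured by MTBE extraction and HPLC-MS/MS against a 7-point standard curve. Bidirectional fit versus DMSO; MTT viability checked in the same wells.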

Read-out in experiment [18]: Forkhead box O1 (FOXO1), FOXO1 (gene 2308)
Briefly: LTEA_HepaRG_FOXO1: Life Technologies and Expression Analysis (LTEA) Assay for Forkhead box O1 (FOXO1) using HepaRG (AID 2283456). To be noted: mRNA level, 48 h; actives raise or lower the signal. The procedure, abridged:
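FOXO1 transcript quantified by qRT-PCR after 48 h chemical exposure (top 100 uM, half-log steps, 0.5% DMSO) of HepaRG cells, housekeeping-normalized (ACTB/GAPDH/POLR2A). Changes fitted in both directions relative to vehicle.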

Fatty acid synthase (Homo sapiens), sequence (P49327 whole entry, looked up): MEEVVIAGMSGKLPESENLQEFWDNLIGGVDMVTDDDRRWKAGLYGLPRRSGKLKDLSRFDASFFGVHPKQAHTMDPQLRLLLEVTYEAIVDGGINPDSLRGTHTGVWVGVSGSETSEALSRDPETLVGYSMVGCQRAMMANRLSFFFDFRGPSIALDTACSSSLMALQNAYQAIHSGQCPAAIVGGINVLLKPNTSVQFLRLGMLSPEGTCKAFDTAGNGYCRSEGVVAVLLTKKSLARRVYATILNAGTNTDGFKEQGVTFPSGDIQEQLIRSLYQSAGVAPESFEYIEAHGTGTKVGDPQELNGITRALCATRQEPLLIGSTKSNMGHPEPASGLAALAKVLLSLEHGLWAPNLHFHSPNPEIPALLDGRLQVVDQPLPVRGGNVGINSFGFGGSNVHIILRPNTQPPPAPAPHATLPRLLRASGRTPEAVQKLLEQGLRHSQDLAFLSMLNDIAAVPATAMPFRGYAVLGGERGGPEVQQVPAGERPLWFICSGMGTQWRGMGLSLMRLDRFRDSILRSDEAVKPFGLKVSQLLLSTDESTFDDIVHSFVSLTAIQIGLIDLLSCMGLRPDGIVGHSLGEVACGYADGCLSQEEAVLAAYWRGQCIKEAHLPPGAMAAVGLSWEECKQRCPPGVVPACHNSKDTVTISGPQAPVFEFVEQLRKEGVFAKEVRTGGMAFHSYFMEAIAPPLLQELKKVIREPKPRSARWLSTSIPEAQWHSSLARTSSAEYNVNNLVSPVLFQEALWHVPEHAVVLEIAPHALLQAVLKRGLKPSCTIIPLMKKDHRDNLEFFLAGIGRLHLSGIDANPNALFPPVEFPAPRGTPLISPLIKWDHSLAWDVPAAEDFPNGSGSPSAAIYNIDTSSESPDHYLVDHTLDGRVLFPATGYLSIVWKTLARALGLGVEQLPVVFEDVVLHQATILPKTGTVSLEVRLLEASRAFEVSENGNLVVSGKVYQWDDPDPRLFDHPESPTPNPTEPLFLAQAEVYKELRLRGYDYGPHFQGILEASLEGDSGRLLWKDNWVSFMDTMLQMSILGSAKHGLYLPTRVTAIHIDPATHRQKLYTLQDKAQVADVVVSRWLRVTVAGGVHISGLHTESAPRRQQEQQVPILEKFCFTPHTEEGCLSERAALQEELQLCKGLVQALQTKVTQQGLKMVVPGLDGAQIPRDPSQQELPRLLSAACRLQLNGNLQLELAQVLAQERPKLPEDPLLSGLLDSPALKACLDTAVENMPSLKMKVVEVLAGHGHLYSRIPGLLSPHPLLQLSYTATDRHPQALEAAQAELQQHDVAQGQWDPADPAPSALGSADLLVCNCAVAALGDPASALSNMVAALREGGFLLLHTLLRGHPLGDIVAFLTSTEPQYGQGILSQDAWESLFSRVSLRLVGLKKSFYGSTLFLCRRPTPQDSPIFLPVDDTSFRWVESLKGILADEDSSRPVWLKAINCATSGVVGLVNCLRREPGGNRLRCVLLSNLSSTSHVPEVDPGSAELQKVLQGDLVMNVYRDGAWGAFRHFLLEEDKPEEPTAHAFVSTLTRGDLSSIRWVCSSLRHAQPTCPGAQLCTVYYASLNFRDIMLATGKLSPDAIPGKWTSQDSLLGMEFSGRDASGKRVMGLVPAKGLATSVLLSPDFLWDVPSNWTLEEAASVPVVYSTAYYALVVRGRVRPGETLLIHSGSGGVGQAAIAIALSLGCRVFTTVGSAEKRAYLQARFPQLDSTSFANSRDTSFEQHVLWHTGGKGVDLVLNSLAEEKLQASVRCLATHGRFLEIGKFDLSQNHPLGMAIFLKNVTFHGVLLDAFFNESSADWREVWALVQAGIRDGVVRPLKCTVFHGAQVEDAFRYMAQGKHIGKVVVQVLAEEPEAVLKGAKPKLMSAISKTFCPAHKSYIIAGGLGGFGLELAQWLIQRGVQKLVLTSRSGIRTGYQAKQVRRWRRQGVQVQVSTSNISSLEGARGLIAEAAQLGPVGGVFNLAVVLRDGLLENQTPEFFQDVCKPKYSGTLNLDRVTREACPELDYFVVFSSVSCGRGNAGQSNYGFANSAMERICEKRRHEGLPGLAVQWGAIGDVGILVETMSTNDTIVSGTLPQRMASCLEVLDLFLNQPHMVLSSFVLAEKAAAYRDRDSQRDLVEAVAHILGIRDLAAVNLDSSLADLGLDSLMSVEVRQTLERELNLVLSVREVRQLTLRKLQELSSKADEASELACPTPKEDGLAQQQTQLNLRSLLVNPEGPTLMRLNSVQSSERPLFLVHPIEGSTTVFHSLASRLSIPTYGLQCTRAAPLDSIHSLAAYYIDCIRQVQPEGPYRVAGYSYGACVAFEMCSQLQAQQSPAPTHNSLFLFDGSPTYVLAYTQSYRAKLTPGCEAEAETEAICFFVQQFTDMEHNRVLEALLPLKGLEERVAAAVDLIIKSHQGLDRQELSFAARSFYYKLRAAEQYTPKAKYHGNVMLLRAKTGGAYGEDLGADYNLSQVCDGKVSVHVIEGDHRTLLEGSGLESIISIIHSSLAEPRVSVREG

On to `CCOC(=O)c1ccc(O)cc1`, for which the compound was called inactive in experiment [1], in [2], in [4], in [5], in experiment [6] and in experiment [7]. For the same compound, the compound was called inactive in [8], in experiment [9], in [10], in experiment [11], in experiment [12] and in experiment [13]. Besides, the result in experiment [14], in [15] and in experiment [16] was inactive. The AC50 in experiment [3] was 36.5 µM (active).
Turning to `CCCN(CCC)C(=O)SCC`, the compound was classed as inactive in [1], in experiment [2], in experiment [3], in experiment [4], in [5] and in [6]. Also, the call in experiment [7], in experiment [8], in experiment [10], in experiment [12], in experiment [17] and in experiment [13] was inactive. The outcome in experiment [14], in experiment [15] and in experiment [16] was inactive.
In the case of `CCCCOCCOCCOCc1cc2c(cc1CCC)OCO2`, the result in [3], in [4], in experiment [5], in experiment [6], in experiment [7] and in experiment [8] was inactive. In addition, the compound was classed as inactive in experiment [10], in experiment [12], in [18], in experiment [17], in experiment [13] and in experiment [15]. In [16], the result was inactive. The AC50 in experiment [14] is 4.01 µM (active).
As to `CC(=O)[C@H]1CC[C@H]2[C@@H]3CCC4=CC(=O)CC[C@]4(C)[C@H]3CC[C@]12C`, the compound was classed as inactive in experiment [1], in experiment [2], in experiment [6], in experiment [8] and in [13]. In addition, the AC50 was 5 µM (active) in experiment [3]; 60.6 µM (active) in experiment [4]; 82.1 µM (active) in experiment [5]; 16.8 µM (active) in experiment [7]; 50 µM (active) in experiment [9]; 34.1 µM (active) in experiment [10]. The AC50 is 77.8 µM (active) in [12], 79.3 µM (active) in experiment [14], 30 µM (active) in experiment [15] and 58.5 µM (active) in experiment [16].
As to `S=C(S)NCCNC(=S)S.[Mn+2].[S-]C([S-])=NCCN=C([S-])[S-].[Zn+2]`, the call in experiment [3], in experiment [4], in experiment [6], in [7], in experiment [8] and in [13] was inactive. In addition, the half-maximal activity concentration (AC50) was 1.63 µM (active) in [4]; 1.14 µM (active) and 714 nM (active) and 1.11 µM (active) in experiment [5]; 25 µM (active) and 3.66 µM (active) in [7]; 0.187 µM (active) in experiment [8]; 4.22 µM (active) and 2.04 µM (active) and 2.68 µM (active) in [10]; 1.31 µM (active) and 1.18 µM (active) and 1.48 µM (active) in [12]. Moreover, the AC50 was 1.62 µM (active) and 1.21 µM (active) in experiment [13]; 881 nM (active) and 993 nM (active) and 732 nM (active) in [14]; 3.12 µM (active) and 2.14 µM (active) and 4.41 µM (active) in [15]; 695 nM (active) and 718 nM (active) and 693 nM (active) in experiment [16].
Regarding `CC(C)(C)[C@@H](O)[C@@H](Cc1ccc(Cl)cc1)n1cncn1`, the compound was called inactive in experiment [3], in [4], in experiment [6], in experiment [7], in experiment [8] and in experiment [10]. In addition, the compound was classed as inactive in [12], in experiment [18], in experiment [13] and in experiment [16]. Moreover, the figures for the AC50 in experiment [5] and in [14] were 50 µM (active) and 8.74 µM (active), respectively.

For the origin of these results see PubChem BioAssay (EPA / NIEHS).
